Screening data: PubChem, several laboratories
GRK2 aptamer HTS = human GRK2 inhibition via aptamer displacement; bead flow cytometry, FAM-aptamer displacement from GRK2; 0.59% of 330,000 active; P25098; inhibition of aptamer binding, % at 10 µM;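 active = inhibition of aptamer binding above 40%, roughly 3 SD of noise, on plates passing a quality check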;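 also: median bead fluorescence of bound FAM aptamer so fluorescent compounds give negative values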
Rtt109 HAT inh = inhibitors of Candida albicans Rtt109/Vps75 histone acetyltransferase | Q5AAJ8 | purified Rtt109/Vps75, ThioGlo CoA-SH fluorescence, 4 h | inhibition, % at 34.9 µM | 0.16% of 330,000 active;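 active = inhibition of at least 50% in every replicate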
Target sequence (Q5AAJ8 whole entry, looked up): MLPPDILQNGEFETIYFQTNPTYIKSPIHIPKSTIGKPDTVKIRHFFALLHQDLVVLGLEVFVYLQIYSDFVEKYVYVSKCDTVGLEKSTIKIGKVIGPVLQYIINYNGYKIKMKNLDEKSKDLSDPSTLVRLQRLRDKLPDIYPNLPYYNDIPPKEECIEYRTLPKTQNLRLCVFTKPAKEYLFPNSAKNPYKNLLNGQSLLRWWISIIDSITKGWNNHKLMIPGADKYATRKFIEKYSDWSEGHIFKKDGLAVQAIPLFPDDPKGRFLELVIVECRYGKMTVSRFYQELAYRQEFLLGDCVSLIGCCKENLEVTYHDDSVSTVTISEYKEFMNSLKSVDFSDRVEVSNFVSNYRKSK
Rce1 inhib = inhibitors of yeast Ras-converting enzyme; 0.27% of 290,000 active; Q03530; AID 2563; yeast membranes, quenched prenylated peptide cleavage fluorescence; calls only;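 active = fall in fluorescence gain of 50% or more versus controls, with final raw signal at or below 3038400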;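 also: plate controls were neutral control wells for no effect and wells lacking membranes for full effect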
Target sequence (Q03530 whole entry, looked up): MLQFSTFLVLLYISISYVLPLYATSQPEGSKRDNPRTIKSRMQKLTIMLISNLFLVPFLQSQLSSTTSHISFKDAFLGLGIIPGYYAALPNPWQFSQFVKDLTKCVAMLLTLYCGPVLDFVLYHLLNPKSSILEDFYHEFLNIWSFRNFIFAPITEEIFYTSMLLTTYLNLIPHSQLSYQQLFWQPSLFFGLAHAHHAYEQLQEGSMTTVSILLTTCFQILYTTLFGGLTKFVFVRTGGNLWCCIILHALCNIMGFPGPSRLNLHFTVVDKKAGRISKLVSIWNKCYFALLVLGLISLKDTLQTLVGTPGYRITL
ALR H2O2 inh = inhibitors of human sulfhydryl oxidase ALR | purified ALR, DTT oxidation, H2O2 HRP-luminol luminescence | inhibition, % (test concentration not listed) | 3.8% of 290,000 active;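 active = mean replicate inhibition above about 79%, with every replicate also reaching it, limit read from the data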
HDAC3 inh = inhibitors of human histone deacetylase 3 | O15379 | recombinant HDAC3, fluorogenic peptide/trypsin coupled, fluorescence | inhibition, % at 8.3 µM | 0.15% of 320,000 active | AID 2718; in the data active = inhibition above about 26%, passing the limit was not always enough
Efflux pump inh = antifungal efflux pump inhibition, Nile Red retention; S. cerevisiae Candida pump triplex; inhibition, % at 10 µM; 0.44% of 330,000 active; AID 485275;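 active = plate passing quality check with inhibition over a set limit, or well fluorescence over plate mean plus 4 SD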;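 also: Nile Red retained in pooled yeast measured as flow cytometry median fluorescence; 0% = buffer negative control and 100% = Enniatin B positive control; higher means more Nile Red kept so more efflux inhibition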
* = called active by the depositor. Compounds with a hit are over-represented: about 4.5% of the library has one in this group of screens.

What do the screens show for `CC1CCC/C(=C\c2ccc(O)cc2)C1=O` (stereo not drawn)?
GRK2 aptamer HTS: 0; Rtt109 HAT inh: 4; Rce1 inhib: inactive; ALR H2O2 inh: 92*; HDAC3 inh: 6; Efflux pump inh: 0

What do the screens show for `COc1ccc(-c2cc(C(F)(F)F)c(C#N)c(SCC(=O)Nc3ccc(C)cc3)n2)cc1`?
GRK2 aptamer HTS: 5; Rtt109 HAT inh: -7; Rce1 inhib: inactive; ALR H2O2 inh: 4; HDAC3 inh: 3; Efflux pump inh: 0

What do the screens show for `NC(=O)C1CCN(CC(=O)Nc2ccccc2C(=O)NC2CC2)CC1`?
GRK2 aptamer HTS: 0; Rtt109 HAT inh: 7; ALR H2O2 inh: -2; HDAC3 inh: -1; Efflux pump inh: 0

Results for Cc1ccc(CN2CCN(CC(=O)NCc3ccccc3)CC2)cc1 ?
GRK2 aptamer HTS: 0; Rtt109 HAT inh: 53*; Rce1 inhib: inactive; ALR H2O2 inh: -5; HDAC3 inh: 0; Efflux pump inh: 0

Results for COc1ccc(CCN2CC(C(=O)OCc3ccccc3Cl)CC2=O)cc1OC (stereo not drawn) ?
Rtt109 HAT inh: 2

How did CCN(CC)S(=O)(=O)c1cc(NC(=O)CNc2cccc(S(=O)(=O)N3CCCC3)c2)ccc1C do in these assays?
GRK2 aptamer HTS: 1; Rtt109 HAT inh: 4; Rce1 inhib: inactive; ALR H2O2 inh: -1; HDAC3 inh: 5; Efflux pump inh: 0

Results for Cc1ccc(Nc2c(-c3ccco3)nc3ccccn23)cc1 ?
GRK2 aptamer HTS: 2; Rtt109 HAT inh: -8; Rce1 inhib: inactive; ALR H2O2 inh: 99*; HDAC3 inh: -31; Efflux pump inh: 0

Results for O=C(COc1cccc(C(F)(F)F)c1)Nc1cccc(S(=O)(=O)NC2=NCCCCC2)c1 ?
Rtt109 HAT inh: -2

Results for CC(C)C[C@H](N)c1nnc(SCC(=O)Nc2ccc(Br)cc2)o1 ?
GRK2 aptamer HTS: 0; Rtt109 HAT inh: 14; Rce1 inhib: inactive; ALR H2O2 inh: 99*; HDAC3 inh: 4; Efflux pump inh: 0

How did Cn1c(SCC(=O)Nc2ccc3c(c2)n(C)c(=O)n3C)nnc1-c1ccncc1 do in these assays?
GRK2 aptamer HTS: 0; Rtt109 HAT inh: -11; Rce1 inhib: inactive; ALR H2O2 inh: -11; HDAC3 inh: 4; Efflux pump inh: 0

What do the screens show for `COc1ccc(NC(=S)NNC(=O)c2ccco2)c(OC)c1`?
GRK2 aptamer HTS: 5; Rtt109 HAT inh: 8; Rce1 inhib: inactive; ALR H2O2 inh: 77*; HDAC3 inh: -1; Efflux pump inh: 0

Results for COc1ccc(CCNC(=O)C(=O)NCC2OCCN2S(=O)(=O)c2ccc(OC)c(OC)c2)cc1OC (stereo not drawn) ?
GRK2 aptamer HTS: 1; Rtt109 HAT inh: 0; Rce1 inhib: inactive; HDAC3 inh: 4; Efflux pump inh: 0

How did OCCNc1nc(Nc2ccc(O)cc2)nc2ccccc12 do in these assays?
GRK2 aptamer HTS: 0; Rtt109 HAT inh: 12; Rce1 inhib: inactive; ALR H2O2 inh: 99*; HDAC3 inh: 2; Efflux pump inh: 0

Results for CCS(=O)(=O)N1CCN=C1SCc1cccnc1 ?
GRK2 aptamer HTS: 0; Rtt109 HAT inh: -10; Rce1 inhib: inactive; ALR H2O2 inh: 98*; HDAC3 inh: -5; Efflux pump inh: 0

What do the screens show for `O=[N+]([O-])c1ccccc1S(=O)(=O)n1cnc2ccccc21`?
GRK2 aptamer HTS: 3; Rtt109 HAT inh: 16; Rce1 inhib: inactive; ALR H2O2 inh: 95*; HDAC3 inh: 2; Efflux pump inh: 0

What do the screens show for `COc1ccc(-c2n[nH]c(=S)n2N)c(OC)c1`?
GRK2 aptamer HTS: 2; Rtt109 HAT inh: 3; Rce1 inhib: inactive; ALR H2O2 inh: 17; HDAC3 inh: 2; Efflux pump inh: 0

How did OCC1OC(n2cnc3c(SCc4ccccc4)nc(F)nc32)C(O)C1O (stereo not drawn) do in these assays?
Rtt109 HAT inh: 9

What do the screens show for `CCN(C(=O)Cc1c(C(=O)O)n(CC)c2ccccc12)c1cccc(C(F)(F)F)c1`?
GRK2 aptamer HTS: 0; Rce1 inhib: inactive; ALR H2O2 inh: 7; HDAC3 inh: -3; Efflux pump inh: 0

How did CC(=O)Nc1ccc(S(=O)(=O)NNC(=O)COc2ccc(C)cc2)cc1 do in these assays?
GRK2 aptamer HTS: 3; Rtt109 HAT inh: 18; Rce1 inhib: inactive; ALR H2O2 inh: -10; HDAC3 inh: -4; Efflux pump inh: 0

What do the screens show for `c1ccc(-c2sc3ccccc3c2-c2ccc(OCCN3CCOCC3)cc2)cc1`?
GRK2 aptamer HTS: 2; Rtt109 HAT inh: -2; ALR H2O2 inh: -4; HDAC3 inh: 3; Efflux pump inh: 0

Results for COc1ccc(/C=C(/C(=O)c2ccc(Cl)cc2Cl)n2cncn2)cc1 ?
GRK2 aptamer HTS: 1; Rtt109 HAT inh: 11; Rce1 inhib: inactive; ALR H2O2 inh: 95*; HDAC3 inh: inconclusive; Efflux pump inh: 0

How did COc1cc(/C=N/Nc2ccc(Cl)c(C(=O)O)c2)ccc1OC(=O)c1cccs1 do in these assays?
GRK2 aptamer HTS: 2; Rtt109 HAT inh: 23; ALR H2O2 inh: 97*; HDAC3 inh: 14; Efflux pump inh: 0

What do the screens show for `COc1ccc(NCc2nnc(SCC(=O)c3ccc(OC)cc3)o2)cc1`?
GRK2 aptamer HTS: 0; Rtt109 HAT inh: -4; Rce1 inhib: inactive; ALR H2O2 inh: 98*; HDAC3 inh: 41*; Efflux pump inh: 0

What do the screens show for `Cn1c(SCc2ccc(C(=O)Nc3nccs3)cc2)nnc1-c1ccccc1`?
GRK2 aptamer HTS: 5; Rtt109 HAT inh: -2; Rce1 inhib: inactive; ALR H2O2 inh: 39; HDAC3 inh: 0; Efflux pump inh: 0

What do the screens show for `Cc1nn(-c2ccccc2)c2[nH]c(=O)c(CNc3ccc(N4CCOCC4)cc3)cc12`?
GRK2 aptamer HTS: 0; Rtt109 HAT inh: 11; Rce1 inhib: inactive; ALR H2O2 inh: 97*; HDAC3 inh: 1; Efflux pump inh: 0
